# Data: ChEMBL document CHEMBL3988442, “University of Dundee, Small-Polar-MMV Screening Library” (2021)
# Biological target: AMP-activated protein kinase, AMPK (Homo sapiens) (UniProt P54646+O43741+P54619+Q9UGJ0+Q9Y478+Q13131+Q9UGI9)
# Assay: AMP-dependent Kinase enzyme assay. An in vitro enzyme assay that detects ADP turnover that is directly proportional to AMPK activity. This uses naive AMPK that is activated during the assay with MK-8722
# Format: functional
# Design: scale not given: direction of the effect not stated beside the values
# Details: 30 µM
row,Structure (SMILES),Percent Effect
1,Cc1cc(N(C)C)nc(N2CCn3c(nnc3C3CC3)C2)n1,-2.99%
2,Cc1n[nH]c(C)c1CCN(C)C(=O)c1ccc(CCC(C)(C)O)cc1,2.23%
3,CCN(C(=O)Cn1cc(Cl)cn1)c1ccccc1,-10.4%
4,CN(C)c1ncccc1NC(=O)COCC1CC1,2.89%
5,COc1ccc(C2CN(c3cc(C)ncn3)CCN2C(C)=O)cc1 (centres undefined),21.4%
6,Cc1noc(C)c1CC(=O)N[C@@H]1CC[C@@H](Oc2ccccc2)[C@@H]1O,5.13%
7,c1ccc(OCCNC2=NCCCN2)cc1,-8.51%
8,CC(C)c1nnc2n1CCN(Cc1cccc3c1OCCO3)C2,12.9%
9,Cc1cnn(C2CCCN(C(=O)c3cc(-c4ccccc4C)n[nH]3)C2)c1 (centres undefined),1.68%
10,N#CC1(NC(=O)CN2CCc3c(ncn3C3CC3)C2)CCCC1,-7.46%
11,c1nc(N2CCCC2)cnc1C1CCNCC1,11.5%
12,Cc1nnc2n1CCN(C(=O)C(C)Oc1ccc(C#N)cc1)C2 (centres undefined),13%
13,COc1cccc(Cn2ncnc2CCC(C)N2CCN(C)CC2)c1 (centres undefined),-1.98%
14,Cc1c(C(=O)N2CCC3(CCCNC3=O)C2)sc2nc[nH]c(=O)c12 (centres undefined),13.6%
15,CC(C)(C)c1n[nH]cc1CNC1CCC(C(F)(F)F)CC1 (centres undefined),3.78%
16,CN(C)C(=O)CN1CCC(c2c(C(N)=O)sc3ncccc23)C1 (centres undefined),14.7%
17,CN1CCC(N(Cc2ccncc2)C(=O)COCC2CCCCO2)CC1 (centres undefined),1.82%
18,NC(=O)CN1CCc2c(Br)ccc(F)c2C1,1.51%
19,Cn1ccnc1CNCCNc1ncc(Cl)cc1Cl,-1.1%
20,CCS(=O)(=O)NCC(=O)N(C1CC1)C1Cc2ccccc2C1,-4.92%

row,Structure (SMILES),Percent Effect
1,Cc1cc(C)nc(N2CCCC(C)(c3[nH]ncc3C(=O)N(C)C)C2)n1 (centres undefined),4.6%
2,CCN(Cc1cnn(CC)c1)Cc1c(Cl)cncc1Cl,6.24%
3,CS(=O)(=O)N1CCCC(c2cccc(-c3ccccc3F)n2)C1 (centres undefined),12.2%
4,CCN1CCC(CC(=O)NCc2nc(C)cc(C)n2)CC1,9.34%
5,CN(C)CC1(O)CCCN(C(=O)CCn2cc(Cl)cn2)C1 (centres undefined),4.94%
6,CCN(Cc1nc(Cc2ccccc2)no1)C1CC1,9.85%
7,CN(CC1(CO)CCC1)c1nc2c(c(=O)[nH]1)Cc1ccccc1OC2,1.42%
8,CSc1nccc(N2CCC(NCc3ccc4nsnc4c3)CC2)n1,2.27%
9,CC(=O)Cn1c(C)cc(=O)c2cc(F)ccc21,10.5%
10,COCC(C)NC(=O)N1CCN(S(C)(=O)=O)CC1 (centres undefined),11.4%
11,CC(C(=O)NCCc1ccc2c(c1)OCCO2)n1cncn1 (centres undefined),-6.97%
12,Cc1ccc(O)c(CN2CCCCC2CCN2CCOCC2)c1 (centres undefined),8.46%
13,CCNc1ncc(C(=O)NCCc2csc(-c3ncccn3)n2)cn1,-8.34%
14,CC(C)N(CC(=O)Nc1cccc(C#N)c1)C1CC1,0.161%
15,CSC1(CNC(=O)N(C)Cc2ccc(C)s2)CCOCC1,-2.72%
16,CCOc1ccccc1CN(C)C(=O)CN1C(=O)OC[C@@H]1C(C)C,5.19%
17,Cc1nc(C)c(C(C)NCc2cnc(N3CCOCC3)nc2)s1 (centres undefined),7.71%
18,Cc1cc(CN(C)Cc2csc(-c3cccs3)n2)n[nH]1,6.79%
19,Cc1cc(N2CCOC(c3ccccn3)C2)nc(N)n1 (centres undefined),10.1%
